ATXN viability – reduces viability in counter-screen for ATXN expression inhibitors. S2 cells (HEK-293 line with an ATXN2-luciferase reporter) viability, CellTiter-Fluor protease fluorescence, 24 h. Potency, µM (highest dose often 56.7 µM), actives largely listed as cytotoxic. actives 0.49% (n = 400,000); further: nearly all actives have a fitted effect of over 40% in size
ATXN2 expr inh – inhibitors of ATXN2 expression; AID 1745845; Potency, µM (top dose mostly 57 µM), for inactives: at the highest dose activity change, negative = inhibition, actives largely listed as inhibitors; HEK-293 ATXN2-luciferase reporter, luminescence, 24 h; actives 0.72% (n = 360,000); further: on the % scale 0 is the no-effect control and ±100 the full control effect; nearly all actives have a fitted effect of over 55% in size
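ATXN2-luciferase reporter cells (luciferase flanked by upstream and downstream ATXN2 gene portions) were treated 24 h at 37 °C with compounds at up to 57 uM. SteadyGlo luminescence gave expression; GF-AFC fluorescence gave viability.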
VP16 counter – inhibits Gal4-VP16 luciferase reporter, ROR gamma counter-screen | Drosophila S2 Gal4-VP16 UAS-luciferase, luminescence, 20 h | actives 3.5% (n = 310,000) | AID 2546 | Potency, µM (titrated, usually from 53.6 µM), for inactives: top-dose activity, negative = inhibition, most hits filed as inhibitors;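 further: Gal4-VP16 expression switched on by copper sulfate through the metallothionein promoter; on the % scale 0 is the no-effect control and ±100 the full control effect; nearly all actives have a fitted effect of over 50% in size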
RORgamma inh – inhibitors of mouse ROR gamma transcriptional activity. P51450. Drosophila S2 Gal4-RORgamma UAS-luciferase reporter, 20 h. Potency, µM (top dose mostly 53.6 µM), inactives show at the top dose activity change, negative = inhibition, hits mostly inhibitors. actives 5.4% (n = 310,000); further: on the % scale 0 is the no-effect control and ±100 the full control effect; nearly all actives have a fitted effect of over 60% in size
Target sequence (P51450 whole entry, looked up, the tested form may be a part): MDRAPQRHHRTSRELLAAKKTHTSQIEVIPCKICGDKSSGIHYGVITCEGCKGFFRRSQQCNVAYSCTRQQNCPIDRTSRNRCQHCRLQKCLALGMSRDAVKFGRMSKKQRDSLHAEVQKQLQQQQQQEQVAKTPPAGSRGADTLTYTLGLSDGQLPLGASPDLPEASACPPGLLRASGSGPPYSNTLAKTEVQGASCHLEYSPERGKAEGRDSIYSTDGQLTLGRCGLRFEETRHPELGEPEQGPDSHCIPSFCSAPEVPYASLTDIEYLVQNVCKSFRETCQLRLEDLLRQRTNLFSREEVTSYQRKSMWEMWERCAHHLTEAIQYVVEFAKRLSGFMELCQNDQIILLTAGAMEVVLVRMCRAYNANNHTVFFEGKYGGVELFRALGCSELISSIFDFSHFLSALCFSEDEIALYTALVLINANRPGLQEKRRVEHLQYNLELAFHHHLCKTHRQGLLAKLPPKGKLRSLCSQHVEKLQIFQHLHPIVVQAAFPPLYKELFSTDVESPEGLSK
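Using a luciferase readout, inhibitors were identified by reduced reporter activity in Drosophila cells coexpressing a copper-inducible Gal4–ROR gamma fusion and UAS-driven Photinus luciferase, incubated 20 hr after 700 uM copper sulfate.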
HepG2 tox – kills HepG2 cells in TGF-b inhibitor counter-screen; actives 0.76% (n = 410,000); HepG2 CAGA-GFP viability, ATP luminescence, 18 h; Potency, µM (highest dose often 46.1 µM), without a hit: at the top dose activity change, negative = cytotoxicity, usual class: cytotoxic
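HepG2 CAGA-GFP cells (1000/well, DMEM with 1% FBS) received compound, then TGF-beta at 500 pg/mL final, and were incubated 18 hours at 37 degrees C. Viability was read by CellTiter-Glo luminescence. Media-only wells were set as complete cell-killing and DMSO as no toxicity.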
TGFb inhibitor – inhibitors of TGF-b signaling; HepG2 CAGA-GFP TGF-b/SMAD3 reporter, GFP fluorescence, 18 h; TGF-beta stimulated, 500 pg/mL final; Potency, µM (doses to about 46.1 µM), for the others: at the top dose activity, negative = inhibition, usual class: inhibitors; actives 1.2% (n = 410,000); AID 588855; further: on the % scale 0 is the no-effect control and ±100 the full control effect; nearly all actives have a fitted effect of over 65% in size
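HEPG2 CAGA-GFP reporter cells (1000/well, DMEM with 1% FBS) received compounds, then recombinant TGF-beta at 500 pg/mL final for 18 hours at 37 degrees C. Per-cell GFP summed per well was normalised to unstimulated and stimulated DMSO controls before curve fitting.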
Numbers without * were called inactive; i = inactive; ? = inconclusive; . = no result shown; ! = repeats disagree; [ ] = another dose, or the depositor's remark. Sampled rows, rich in hits. Any-hit rate of the full collection: about 6.1%. The call rests on the fitted dose curve; in most records, active means well fitted curve in the direction sought with a large enough effect; inconclusive means small, poorly fitted or top-dose-only effect, or another doubt; inactive means no such curve, though single readings can be large; an effect the other way counts as inactive or inconclusive. Potency means the concentration at half of the fitted maximal effect.

SMILES	ATXN viability	ATXN2 expr inh	VP16 counter	RORgamma inh	HepG2 tox	TGFb inhibitor
COc1ccc(-c2nc(SCCOc3ccccc3Cl)n3[nH]c(=O)cc3n2)cc1	i	-7%	.	.	-21%	?
Nc1nc(=O)n([C@H]2C[C@H](O)[C@@H](CO)O2)cc1F	.	0.31µM*	.	.	.	.
CC(=O)N1CCC2(CC1)C/C(=N\NC(=S)Nc1ccccc1C)c1cc(O)ccc1O2	i	-23%	?	?	-27%	-5%
CN(C)c1ccc(/C=C/c2cnnc3ccccc23)cc1	.	.	.	.	-7%	29%
CCN1C(=O)/C(=C2/Sc3ccccc3N2CC)S/C1=N\c1ncn[nH]1	.	?	5µM*	11µM*	-18%	18%
CCOc1ccc(CNS(=O)(=O)c2ccc3c(c2)CCCN3C(C)=O)cc1OC	i	-11%	.	.	-15%	-26%
O=C(O)c1ccccc1NC(=S)NC(=O)c1cccc2ccccc12	i	-14%	5%	-2%	-4%	-3%
COC(=O)C(CC(=O)c1ccc(Br)cc1)n1nc(C)cc1C (configuration not stated)	i	0%	?	?	-59%	?
CC(=O)N1CCN(c2ccccc2NC(=O)COc2cc(C)ccc2C(C)C)CC1	i	-9%	0%	-40%	-7%	10%
CCOc1cc(C2c3c(-c4cc(C)ccc4O)n[nH]c3C(=O)N2CCCOC(C)C)ccc1O (configuration not stated)	.	.	.	.	-13%	13µM*
Cc1cc(C)nc(NS(=O)(=O)c2ccc(NC(=O)CSc3nc4ccccc4[nH]3)cc2)n1	i	1%	4µM*	23%	-9%	?
O=C(CS(=O)(=O)c1ccc(F)cc1)Nc1nnc(-c2ccccc2Cl)o1	?	3%	.	.	-5%	-23%
CCOc1ccc2nc(SC3CC(=O)N(c4ccccc4)C3=O)sc2c1 (configuration not stated)	i	34%	13µM*	10µM*	-27%	?
O=C(N/N=C\C=C\c1ccc2c(c1)OCO2)C1COc2cc3ccccc3cc2O1 (configuration not stated)	i	0%	?	7.1µM*	1%	4%
Cc1ccc(N2C(=O)c3ccccc3C2Nc2ccccc2F)nc1 (configuration not stated)	i	1%	3%	32%	-4%	-20%
CCCCCc1cc(=O)oc2c(C(CCN3CCCC(C)C3)c3cc(OC)c(OC)c(OC)c3)c(OC)cc(OC)c12 (configuration not stated)	32µM*	?	-11%	-8%	16µM*	?
Cc1onc(-c2ccccc2)c1C(=O)NNC(=O)c1ccccc1O	i	-29%	.	.	-19%	-3%
Fc1ccc(/C=N/NC(=S)NCCc2ccccc2)cc1F	i	3%	8.9µM*	7.1µM*	-27%	?
Cc1cccc(Cn2cc(/C=C/[N+](=O)[O-])c3ccccc32)c1	?	-77%	?	?	-61%	7.9µM*
CC(=O)c1ccc(N2CCN(S(=O)(=O)c3ccc4c(c3)CC(C)N4C(=O)C3CCC3)CC2)cc1 (configuration not stated)	i	7%	.	.	2%	-1%
COc1cc(C(CC(=O)NCc2ccc(F)cc2)N2Cc3ccccc3C2=O)cc(OC)c1OC (configuration not stated)	i	-13%	.	.	-14%	4%
CCCOc1ccc(/C=N/Nc2ccccc2[N+](=O)[O-])c(O)c1	?	?	?	7.1µM*	-6%	5%
CC(c1n[nH]c(=S)n1-c1ccccc1)N1CCCCC1 (configuration not stated)	i	-1%	-10%	10µM*	-4%	7%
Cc1ccc(NC(=S)N(Cc2ccccc2)Cc2cccs2)c(C)c1	i	.	?	7.1µM*	-11%	-4%
COc1ccc2c(c1)CC/C(=C\Nc1ccc3c(c1)OCO3)C2=O	i	45%	3%	?	-33%	1%
SMILES	ATXN viability	ATXN2 expr inh	VP16 counter	RORgamma inh	HepG2 tox	TGFb inhibitor
O=C(CCC(=O)Nc1ccccc1Cl)NNC(=S)Nc1ccccc1C(F)(F)F	i	1%	?	7.9µM*	9%	13%
CO[C@H]1C[C@@H]2CC[C@@H](C)[C@@](O)(O2)C(=O)C(=O)N2CCCC[C@H]2C(=O)O[C@H]([C@H](C)C[C@@H]2CC[C@@H](O)[C@H](OC)C2)CC(=O)[C@H](C)/C=C(/C)[C@@H](O)[C@@H](OC)C(=O)[C@H](C)C[C@H](C)C=C/C=C\C=C/1C	.	.	.	.	-28%	4.5µM*
Cc1c(C(=O)N(C)C2CCOC2)cnn1-c1ncc2c(n1)-c1ccccc1CCC2 (configuration not stated)	i	.	.	.	.	.
COCc1cc(=O)n2[nH]cc(-c3ccsc3)c2n1	i	-7%	?	16µM*	-26%	?
C(=N\Nc1nc2ccccc2[nH]1)/c1cccs1	i	52%	4.5µM*	3.2µM*	-29%	-12%
CC(C)[C@H](NC(N)=O)C(=O)Nc1cccc([N+](=O)[O-])c1	i	11%	-2%	9%	14%	0.63µM*
Cc1nc2c(C(=O)NCCc3ccccc3)c[nH]n2c(=O)c1Cc1ccc(F)cc1Cl	i	-12%	.	.	-49%	?
Cc1cccc(CN2C(=O)c3ccccc3S(=O)(=O)c3ccc(C(=O)N4CCN(c5cc(C)ccc5C)CC4)cc32)c1	i	1%	.	.	5%	?
OCC1OC(c2ccccc2)C=CC1Oc1cc(Cl)cc(Cl)c1 (configuration not stated)	.	.	0%[10 µM]	13%[10 µM]	.	.
CCOC(=O)c1c(NC(C)=O)sc(C(=O)NC2CCCC2)c1C	i	5%	-4%	22%	3%	4%
CC(=O)c1c(C)n(CCO)c2ccc(O)cc12	?	2%	-1%	2%	2%	18%
CC(=O)N/N=C/c1ccc([N+](=O)[O-])o1	i	-9%	3.5µM*	?	.	.
COc1cc(/C=N/Nc2ccc(C(F)(F)F)cn2)ccc1O	?	.	5%	-16%	-11%	-34%
Cc1cc(/C=N/Nc2nc(N)ncc2[N+](=O)[O-])c(C)n1-c1cccc(C(F)(F)F)c1	.	.	?	6.3µM*	.	.
CC(C)c1ccc(OCC(=O)Nc2ccc(S(=O)(=O)Nc3ncccn3)cc2)cc1	i	10%	.	.	-1%	-9%
Cc1ccc(NC(=O)CN2C(=O)COc3ccc(S(=O)(=O)N4CCOCC4)cc32)c(Cl)c1	.	.	.	.	-9%	0%
Cc1ncc2c(c1CNC(=O)c1ccc3c(c1)OCO3)CCN(C(=O)c1cc3ccccc3n1C)C2	i	.	.	.	.	.
S=c1[nH]nc(C2CCCCC2)n1/N=C/c1ccc(Br)s1	i	-33%	4µM*	1.1µM*	-80%	?
Cc1ccc(NS(=O)(=O)c2ccc3[nH]c4c(c3c2)CCCCCC4)cc1Cl	?	?	.	.	13µM*	11µM*

Compound activity from PubChem.
